From PubChem
This excerpt belongs to a sample that is enriched for hits.
Tb PYK inh: qHTS of Trypanosoma Brucei Inhibitors. pyruvate kinase (Trypanosoma brucei), Q57TT1. TbPYK enzyme, Kinase-Glo Plus ATP luminescence, 45 min. Potency, µM (series often up to 76.8 µM), actives largely listed as inhibitors. 410,000 tested, 0.12% active; note: nearly all actives have a fitted effect of over 50% in size
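T. brucei PYK with substrate was exposed to pin-transferred compounds across a concentration series, then started with 130 uM ADP (final). After 45 min at room temperature, Kinase-Glo Plus luminescence was read, normalized and curve-fitted.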
Shiga toxin inh: A qHTS for Small Molecule Inhibitors of Shiga Toxin. Vero cells, Shiga toxin protein synthesis inhibition reporter. inhibition, % at 38.7 µM. 290,000 tested, 9.2% active. AID 2315, 2010; in the data active = inhibition mostly above about 28%, no sharp cut-off; inactive = mostly below about 43%
LmPK inh: qHTS Assay for Inhibitors of Leishmania Mexicana Pyruvate Kinase (LmPK); purified LmPK, Kinase-Glo ATP luminescence, 1 h; Potency, µM (series often up to 57.5 µM), actives largely listed as inhibitors; AID 1721, 2009; Q27686; 290,000 tested, 0.37% active
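qHTS format; LmPK 0.1 nM; substrates PEP 0.5 mM and ADP 0.1 mM. One-hour room-temperature incubation, then coupled luciferase luminescence; 0.5 nM enzyme wells mark activation.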
Sm TGR block: qHTS Assay for the Inhibitors of Schistosoma Mansoni Peroxiredoxins | purified TGR, DTNB reduction, TNB absorbance 405 nm | Schistosoma mansoni thioredoxin glutathione reductase (TGR), Q962Y6 | AID 485364, 2010 | Potency, µM (top dose mostly 114 µM), most hits filed as inhibitors | 360,000 tested, 3% active; note: nearly all actives have a fitted effect of over 60% in size
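TGR 20 nM + NADPH 100 uM (dispensed conc.), cpd preinc 15 min RT; start with NADPH (500 uM addition) then DTNB (15 mM addition). Kinetic TNB absorbance, 405 nm filter. Four-parameter Hill fit across titration.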
FBPA Giardia inh: qHTS Assay for Inhibitors of Fructose-1,6-bisphosphate Aldolase from Giardia Lamblia; Potency, µM (highest dose often 59.6 µM), hits mostly inhibitors; 290,000 tested, 0.71% active; purified Giardia FBPA; A8B2U2; note: nearly all actives have a fitted effect of over 55% in size
Target sequence (A8B2U2 whole entry, looked up): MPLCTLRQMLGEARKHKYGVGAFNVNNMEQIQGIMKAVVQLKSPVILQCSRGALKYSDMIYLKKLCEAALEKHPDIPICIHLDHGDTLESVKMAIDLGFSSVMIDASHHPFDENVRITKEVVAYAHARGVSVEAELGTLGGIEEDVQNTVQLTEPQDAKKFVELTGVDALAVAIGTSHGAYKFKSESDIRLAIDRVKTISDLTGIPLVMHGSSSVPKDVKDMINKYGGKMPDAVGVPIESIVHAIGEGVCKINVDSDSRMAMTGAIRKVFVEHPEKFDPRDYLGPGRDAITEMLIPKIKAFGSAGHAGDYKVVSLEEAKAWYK
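40 nM FBPA preincubated 10 min at RT with compound (up to 57.5 uM final), then substrate plus GAPDH/TPI/NAD/arsenate coupling and diaphorase/resazurin added. Fluorescence read after 20 min at RT, 525/598 nm.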
CHX counter: Cycloheximide Counterscreen for Small Molecule Inhibitors of Shiga Toxin | cell reporter, cycloheximide protein synthesis inhibition counterscreen | max response, % | 300,000 tested, 12% active | AID 2314, 2010; in the data active = max response mostly above about 13%, no sharp cut-off; inactive = mostly below about 14%; note: read at 38.3 µM for the half of the compounds with a filed dose
Numbers stand for hits; i = inactive; ? = inconclusive; nt = no result shown; [ ] = another dose, or the depositor's remark. Unless noted, calls come from the whole dose curve; as a rule, active = well fitted curve in the direction sought with a large enough effect; inconclusive = small, poorly fitted or top-dose-only effect, or another doubt; inactive = no such curve, though single readings can be large; an effect the other way counts as inactive or inconclusive.

SMILES | Tb PYK inh | Shiga toxin inh | LmPK inh | Sm TGR block | FBPA Giardia inh | CHX counter
COc1ccc(/C(N)=N/OC(=O)Cc2ccc(C)cc2)cc1OC | i | i | i | i | i | 15
Cc1ccc(CNC(=O)c2ccc(Cn3cc(-c4ccc(C)cc4)nc3-c3ccncc3)cc2)cc1 | i | 41.9 | i | i | i | 41.0
S=C(NCCc1cccc(Cl)c1)NCc1ccccc1 | nt | i | i | i | nt | 25.4
O=C(O)C1=C[C@@H](C2CCCCC2)C[C@@H](OCc2ccc(CO)cc2)O1 | i | i | i | i | i | i
COc1ccccc1Cc1c(-c2ccc(Cl)cc2)nc2ccc(Br)cn12 | i | nt | nt | nt | nt | nt
CC(=O)Nc1nnc(SCc2cc(=O)c3cc(C)ccc3[nH]2)s1 | i | nt | nt | i | nt | nt
O=C(Nc1ccc2cn[nH]c2c1)c1c(Cl)cccc1Cl | ? | i | i | i | i | i
O=C(Nc1cccc(F)c1)N1CCCC2(CCN(C(=O)c3cc(C(F)(F)F)cc(C(F)(F)F)c3)CC2)C1 | i | nt | nt | nt | i | nt
COc1ccc(OC)c(-c2cc(C3CCN(C(=O)OC(C)(C)C)CC3)[nH]n2)c1 | i | i | i | i | i | 15
C/C(=N/N1CCN(Cc2ccccc2)CC1)c1ccc(Br)cc1 | i | i | i | i | i | i
COc1cc(OC)c(NC(=O)CSCc2nc(-c3ccc(OC)c(OC)c3)no2)cc1Cl | i | nt | nt | i | nt | nt
O=[N+]([O-])c1ccc(Nc2ccc(Cl)cc2)nc1 | i | i | i | i | i | i
CCN(Cc1cnn(C)c1)C(=O)c1cc(COc2cc(C)c(Cl)c(C)c2)on1 | i | i | i | i | i | 24
O=C(Nc1nnc(CCc2ccccc2)s1)c1ccccc1F | i | i | i | i | i | 26.1
CC(=O)N1CC=CC1(CC(C)C)C(=O)NCc1ccc(C)o1 (configuration not stated) | nt | nt | nt | nt | i | nt
Cc1noc(C)c1-c1ccc(C(=O)Nc2ccc(C(C)C)cc2)c2occc12 | i | nt | nt | nt | nt | nt
CCC(=O)Nc1cccc(NC(C)=O)c1 | nt | i | i | i | i | i
CCN(CC)CCCNC(=O)c1[nH]c2ccccc2c1Sc1ccc(Cl)cc1 | i | i | i | 5.01µM | i | i
Cc1occc1-c1nnc(SCC(=O)c2c[nH]c3ccccc23)n1C | i | i | i | 17.8µM | i | i
CN1CCN(NC(=O)c2cc(-c3cccc(Cl)c3)nc3ccccc23)CC1 | i | i | i | i | i | i
CCn1nc(C)cc1-c1nnc(Sc2ncc([N+](=O)[O-])s2)n1C | i | i | i | 0.28µM | i | i
Cn1c(=O)n(C)c2cc(CNCc3ccc(F)cc3)ccc21 | i | nt | nt | i | nt | nt
COc1ccccc1CNC(=O)C1CC(c2ccccc2[N+](=O)[O-])=NO1 (configuration not stated) | i | 95.8 | i | i | i | 40.8
CCN(CCO)c1ccc(NC(=S)Nc2cccc(S(=O)(=O)N(C)C)c2)cc1 | i | i | i | 40µM | 7.9µM | i
COc1ccc(NC(=O)c2cc(-c3ccccc3Cl)on2)cc1 | i | 129.9 | i | i | i | 43.7
SMILES | Tb PYK inh | Shiga toxin inh | LmPK inh | Sm TGR block | FBPA Giardia inh | CHX counter
Nc1ccc(-c2nc3ncccc3o2)cc1 | i | 31 | i | i | i | 34
CCOc1ccccc1-n1c(CNc2ccc(F)cc2)nnc1SCC(=O)NCc1ccco1 | i | i | i | i | i | 21.6
COc1ccc(CCNC(=O)Nc2nc(C(N)C3CCCCC3)cs2)cc1OC (configuration not stated) | i | nt | nt | nt | nt | nt
CCOc1cccc(CC(=O)NCc2ccc3c(c2)CCN3C(=O)c2cccc(C)c2)c1OCC | i | nt | nt | i | nt | nt
O=C(c1cccs1)N1CCC(c2ccccc2)C1 (configuration not stated) | i | 97 | i | i | i | 41
CCc1ccc(NC(=O)c2ccccc2Br)cc1 | i | 61.0 | i | i | i | 34.6
CCOc1cc(C2C(C#N)=C(N)OC(C)=C2C(C)=O)cc(Br)c1O (configuration not stated) | i | i | i | 50.1µM | i | i
Cn1c(=O)c(=O)n(C)c2cc(S(=O)(=O)CCC(=O)Nc3c(F)c(F)c(F)c(F)c3F)ccc21 | i | i | i | ? | nt | i
S=C(NCc1ccncc1)Nc1ccc(Cl)cc1Cl | i | i | i | 35µM | i | i
